# In the library only some 2.7% were active in any assay of this set; here they are far more common.
# SENP6 inh: SENP6 protease inhibitors, primary screen, biochemical, luminescence, uHTS. inhibition, % at 10 µM. Recombinant SENP6 catalytic domain, aminoluciferin luminescence. Sentrin-specific protease 6 (Homo sapiens), Q9GZR1. 330,000 compounds, 1.8% hits;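 active = inhibition above about 50% at the single tested dose, limit read from the data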;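 note: plate controls were DMSO wells with enzyme for no effect and DMSO wells lacking enzyme for full effect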
# HSP90 inh: HSP90 inhibitors, primary screen, cell lysate, luminescence; Heat shock protein HSP 90 (rabbit reticulocyte lysate; luciferase refolding); Rabbit reticulocyte lysate, luciferase refolding luminescence, 3 h; inhibition, % at 5.6 µM; 290,000 compounds, 0.91% hits; AID 1789, 2009;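 active = inhibition above the screen-wide mean plus 3 SD, computed separately per campaign, cut at about 16% in these data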;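 note: 0% = DMSO wells and 100% = 60 µM geldanamycin wells; inhibitors lower the luminescence because luciferase stays unfolded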
# SENP8 block-1: SENP8 protease inhibitors, primary screen, biochemical, luminescence. Sentrin-specific protease 8 (Homo sapiens), Q96LD8. purified SENP8, Z-RLRGG-aminoluciferin cleavage. inhibition, % at 10 µM. 330,000 compounds, 1.2% hits. AID 2540, 2010; in the data active = inhibition above about 50%
# SENP8 block-2: human SENP8 protease inhibitors, primary screen, biochemical, fluorescence, Nedd8 protein substrate, uHTS; Sentrin-specific protease 8 (Homo sapiens), Q96LD8; recombinant SENP8; inhibition, % at 20 µM; 360,000 compounds, 0.64% hits; AID 602440, 2012; in the data active = inhibition mostly above about 40%, no sharp cut-off; inactive = mostly below about 27%
# SENP7 block: SENP7 protease inhibitors, primary screen, biochemical, luminescence, uHTS. recombinant SENP7, Z-RLRGG-aminoluciferin luminescence, 40 min. 330,000 compounds, 1.5% hits. Sentrin-specific protease 7 (Homo sapiens), Q9BQF6. inhibition, % at 5 µM. AID 434973, 2010;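 active = inhibition above about 50% at the single test dose, limit read from the data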;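 note: plate controls were DMSO with enzyme for no effect and no enzyme buffer wells for full effect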
# Target sequence (Q9BQF6 706-1050 limits assumed): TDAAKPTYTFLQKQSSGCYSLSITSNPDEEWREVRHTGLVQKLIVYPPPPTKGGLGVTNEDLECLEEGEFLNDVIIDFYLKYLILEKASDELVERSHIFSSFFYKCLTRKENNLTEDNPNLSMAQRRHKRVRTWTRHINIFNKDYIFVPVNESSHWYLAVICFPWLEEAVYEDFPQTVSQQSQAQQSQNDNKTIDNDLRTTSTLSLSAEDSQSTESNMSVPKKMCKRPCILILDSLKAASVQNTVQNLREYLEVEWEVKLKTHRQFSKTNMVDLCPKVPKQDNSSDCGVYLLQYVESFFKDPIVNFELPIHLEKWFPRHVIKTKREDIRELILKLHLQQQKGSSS
# SENP8 confirm: SENP8 protease inhibitors, retest, confirmation, biochemical, luminescence, single concentration; inhibition, % at 12.5 µM; 6,200 compounds, 40% hits; Recombinant SENP8, Z-RLRGG-aminoluciferin luminescence, 60 min; shares compounds with SENP7 block;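 active = mean inhibition across replicates above about 50%, limit read from the data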
# SENP6 conf: SENP6 protease inhibitors, confirmation, biochemical, luminescence, single concentration; shares compounds with SENP7 block; recombinant SENP6, Z-RLRGG-aminoluciferin luminescence; inhibition, % at 12.5 µM; 6,200 compounds, 58% hits
# SENP7 confirm: SENP7 protease inhibitors, retest, confirmation, biochemical, luminescence, single concentration. recombinant SENP7, Z-RLRGG-aminoluciferin luminescence, 40 min. inhibition, % at 12.5 µM. 6,200 compounds, 69% hits. shares compounds with SENP7 block
# Casp3 SENP sel: caspase-3 protease inhibitors, confirmation, selectivity assay for SENP inhibitor project, biochemical, single concentration. shares compounds with SENP7 block. purified caspase-3, Z-DEVD-aminoluciferin luminescence, 60 min. inhibition, % at 12.5 µM. 6,200 compounds, 60% hits. AID 488918, 2010;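 active = mean inhibition above about 50%, limit read from the data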;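 note: plate controls were enzyme with DMSO for no effect and wells without caspase-3 for full effect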
# Target sequence (P42574 28-227 limits assumed): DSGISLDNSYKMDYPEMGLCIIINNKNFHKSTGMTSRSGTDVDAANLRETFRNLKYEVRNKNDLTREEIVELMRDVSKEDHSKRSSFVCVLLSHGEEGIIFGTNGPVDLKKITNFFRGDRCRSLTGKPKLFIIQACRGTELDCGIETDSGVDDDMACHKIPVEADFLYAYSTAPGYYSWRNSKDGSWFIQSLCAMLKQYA
# SENP luc ctr: luminescence interference (SENP counter-screen). 6,200 compounds, 39% hits. Pre-incubated SENP8/Z-RLRGG-aminoluciferin, luciferase luminescence interference. shares compounds with SENP7 block. inhibition, % at 12.5 µM;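 active = mean inhibition above about 50% when retested at one dose, limit read from the data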;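 note: plate controls were DMSO wells with completed reaction for no effect and substrate without enzyme for full effect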
# An asterisk follows results filed as active; i = inactive; . = no result given.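 Rule for the calls, unless noted: active = mean inhibition above about 50% in the one-dose retest (limit read from the data); inactive = the rest.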
SMILES,SENP6 inh,HSP90 inh,SENP8 block-1,SENP8 block-2,SENP7 block,SENP8 confirm,SENP6 conf,SENP7 confirm,Casp3 SENP sel,SENP luc ctr
CCO[C@H]1c2c(ccc3ccc(=O)oc23)OC(C)(C)[C@@H]1O,-12,.,-7,-496,-6,.,.,.,.,.
Cc1ccc(-c2noc(CCC(=O)Nc3cc(C)ccn3)n2)cc1,-8,-3,1,9,8,.,.,.,.,.
c1ccc(-c2csc(Nc3cccnc3)n2)nc1,-7,-3,-7,-14,-8,.,.,.,.,.
COc1ccccc1NC(=O)c1cc2ccccc2o1,57*,-7,34,29,44,46,42,78*,50,54*
O=C(c1cc(-c2ccc(Br)cc2)on1)N1CCCC1,55*,6,39,12,42,4,7,33,39,9
FC(F)(F)c1nc2cc3nc4ccccc4[nH]c3cc2n1,54*,2,49,8,28,67*,65*,86*,80*,70*
O=[N+]([O-])c1ccc(/C=N/n2cnc3ccccc32)s1,73*,-1,2,36,34,15,25,16,2,0
COc1cccc2c1-c1c(C(=O)O)cccc1C2=O,4,2,7,7,0,.,.,.,.,.
CCCC[n+]1ccn(-c2nc3ccccc3nc2[N-]S(=O)(=O)c2ccc(Cl)cc2)c1,-1,1,1,-494,-2,.,.,.,.,.
NC1CCN(c2c(F)cc3c(=O)c(C(=O)O)cn(C4CC4)c3c2Cl)C1 (configuration not stated),-9,3,-5,-18,67*,-3,4,-5,-2,-6
CC1CCCC(NS(=O)(=O)c2cc3c(cc2Cl)NC(=O)CO3)C1C (configuration not stated),5,-3,7,5,6,.,.,.,.,.
COC(=O)c1cccc(NS(=O)(=O)c2cccs2)c1C,.,-3,.,24,.,.,.,.,.,.
Cc1ccc(/C(O)=C2/C(=O)C(=O)N(Cc3cccnc3)C2c2ccccn2)cc1 (configuration not stated),-6,1,-11,18,-5,.,.,.,.,.
COC(=O)c1ccc(CC(=O)c2nc3ccccc3s2)cc1,92*,2,79*,30,4,6,17,16,4,1
N/C(=N\OC(=O)c1ccc(Cl)cc1)c1ccn[nH]1,73*,15,58*,10,79*,80*,77*,92*,87*,83*
O=[N+]([O-])c1ccc(N/N=C/c2ccccc2O)cc1,70*,-9,58*,-84,50,-2,41,83*,26,19
CSCCC(c1nc2ccccc2[nH]1)n1c(=O)c(-c2cc3ccccc3[nH]2)nc2ccccc21 (configuration not stated),.,.,.,-375,.,.,.,.,.,.
CCOC(=O)CNC(=O)CSc1ncnc2c1cnn2-c1ccc(OC)cc1,70*,2,68*,3,35,10,47,32,75*,12
O=C(Cn1nnc(-c2ccc3c(c2)OCO3)n1)Nc1ccccc1C(=O)O,89*,0,80*,-4,60*,48,87*,97*,87*,87*
O=C(COC(=O)CSc1nnc(-c2ccc(Cl)cc2)o1)Nc1cc(Cl)ccc1Cl,4,-1,-16,4,-5,.,.,.,.,.
CCOc1ccc(-c2cc(CCCC(=O)NCCc3ccc(OC)c(OC)c3OC)no2)cc1,-4,-1,-12,10,-2,.,.,.,.,.
Cc1ccc(/C=N/Nc2ccc(C(=O)O)cc2)o1,92*,12,78*,-4,71*,65*,58*,91*,85*,82*
Cc1nc2nc(-c3ccccc3)cn2nc1C,37,4,41,-331,11,.,.,.,.,.
O=C(Nc1ccc(S(=O)(=O)N2CCCC2)cc1)c1cccc(OC(F)F)c1,-2,.,0,-2,-1,.,.,.,.,.
CCc1ccc2oc(-c3cc(N)cc(C)c3O)nc2c1,79*,-2,75*,-110,54*,35,50*,78*,58*,7
SMILES,SENP6 inh,HSP90 inh,SENP8 block-1,SENP8 block-2,SENP7 block,SENP8 confirm,SENP6 conf,SENP7 confirm,Casp3 SENP sel,SENP luc ctr
Cc1ccc(C(=O)Nc2ccc(O)cc2C(=O)O)cc1,63*,3,35,12,42,62*,58*,83*,75*,64*
c1ccc(-c2ccc(-c3ccccn3)s2)nc1,83*,2,76*,-418,84*,75*,81*,97*,86*,21
C/C(CCN1CCCCc2nc(C)c(C)cc21)=N\O[C@@H](C)c1cn([C@H](CO)Cc2ccccc2)nn1,.,0,.,.,.,.,.,.,.,.
c1ccc(CCCN2CCN(c3ccccn3)CC2)cc1,-2,-1,-11,20,0,.,.,.,.,.
COC(=O)[C@]12C(=O)NC[C@H](CN1c1ccc(Cl)c(C)c1)N2C,-9,.,6,21,100*,-30,-18,-11,-12,-9
Cc1ccccc1N1C(=O)CC(N(O)c2ccccc2)C1=O (configuration not stated),-3,1,0,13,0,.,.,.,.,.
O=c1cc(-c2ccc(O)cc2)oc2c1ccc1ccccc12,-20,.,-12,i,-12,.,.,.,.,.
Cc1ccc(O)c(NC(=O)c2cc(-c3ccccc3Cl)on2)c1,25,1,0,13,63*,-1,9,12,11,3
c1ccc2nc3c(nc2c1)[nH]c1ccccc13,29,-3,60*,-214,75*,22,71*,92*,76*,15
CCOc1ccc(/C=C/[N+](=O)[O-])c2ccccc12,67*,2,44,18,27,14,7,13,8,4
Cc1ccc(C(=O)Nc2ccccc2Cl)cc1,69*,2,45,1,58*,50*,55*,86*,78*,55*
Cc1ccc(NC(=O)[C@@H]2CCCN2S(=O)(=O)c2ccccc2C(F)(F)F)cc1S(=O)(=O)N1CCOCC1,0,-6,2,-1,-6,.,.,.,.,.
CC(C)c1ccc(NC(=O)CSc2n[nH]c(=O)n2Cc2ccco2)cc1,-13,10,-10,24,10,.,.,.,.,.

# Bioassay records from PubChem BioAssay.
